ALR H2O2 inh – inhibitors of human ALR sulfhydryl oxidase, primary screen, biochemical, H2O2 detection, HRP-luminol luminescence, single point | FAD-linked sulfhydryl oxidase ALR (Homo sapiens), P55789 | purified ALR, DTT oxidation | inhibition, % (concentration not given with the values) | hit rate 3.8% among 290,000 | AID 485317, 2010;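 active = mean replicate inhibition above about 79%, with every replicate also reaching it, limit read from the data; inconclusive = only one of the two criteria met; inactive = mean below limit and not every replicate reaching it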
rCAG RNA binder – binders of r(CAG) RNA repeats, primary screen, biochemical, fluorescence; inhibition, % at 3 µM; hit rate 1.3% among 370,000; r(CAG) RNA repeat, TO-PRO-1 dye displacement fluorescence;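 active = inhibition above the plate cutoff, the mean of all test compounds on that plate plus 3 SD, cut at about 35% in these data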;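 also: higher means more dye released from RNA so lower well fluorescence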
PHOSPHO1 inh – PubChem AID 1565 | Phosphoethanolamine/phosphocholine phosphatase (Homo sapiens), Q8TCT1 | recombinant PHOSPHO1, absorbance phosphatase assay | inhibition, % at 13.3 µM | hit rate 1.1% among 290,000; in the data active = inhibition above about 60%
Target sequence (Q8TCT1 whole entry, looked up): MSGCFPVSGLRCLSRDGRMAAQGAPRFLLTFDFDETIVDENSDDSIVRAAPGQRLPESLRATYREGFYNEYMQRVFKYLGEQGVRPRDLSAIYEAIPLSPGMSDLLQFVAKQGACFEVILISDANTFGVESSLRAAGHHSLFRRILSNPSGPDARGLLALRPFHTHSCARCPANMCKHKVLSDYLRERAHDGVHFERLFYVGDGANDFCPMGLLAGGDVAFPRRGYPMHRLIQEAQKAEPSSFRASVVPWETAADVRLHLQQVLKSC
A3A deaminase – APOBEC3A ssDNA deaminase inhibitors, primary screen, selectivity assay for APOBEC3G inhibitor project, biochemical, FAM/TAMRA oligo cleavage fluorescence; recombinant A3A, FAM/TAMRA ssDNA deamination fluorescence; hit rate 0.41% among 330,000; AID 493011, 2011; inhibition, % at 20 µM;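 active = at least 40% inhibition at 20 µM here, with at most 30% in a related deaminase screen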
Target sequence (P31941 whole entry, looked up): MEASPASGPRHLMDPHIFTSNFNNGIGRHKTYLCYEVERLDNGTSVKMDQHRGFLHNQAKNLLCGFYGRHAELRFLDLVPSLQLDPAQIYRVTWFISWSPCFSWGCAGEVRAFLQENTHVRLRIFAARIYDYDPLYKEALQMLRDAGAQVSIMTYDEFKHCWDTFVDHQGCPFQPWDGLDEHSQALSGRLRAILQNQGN
A3G deaminase – APOBEC3G DNA deaminase inhibitors, primary screen, biochemical, fluorescence, single-stranded DNA substrate, uHTS | DNA dC->dU-editing enzyme APOBEC-3G (Homo sapiens), Q9HC16 | recombinant A3G, ssDNA deamination FAM/TAMRA fluorescence | inhibition, % at 20 µM | hit rate 0.28% among 330,000 | AID 493012, 2011;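 active = inhibition of at least 40% at 20 µM, with no more than 30% in the related APOBEC3A deaminase screen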
aDG glyco act – activators of alpha-DG glycosylation, primary screen, uHTS, Pro5-aDG cells, AlphaScreen; alpha-DG glycosylation AlphaScreen (IIH6); 0% Pro5, 100% B10-LARGE cell signal; activation, % at 10 µM; hit rate 0.22% among 360,000; AID 624168, 2012;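 active = activation of at least 8% versus controls, or a plate z-score of at least 8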;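 also: Pro5 are CHO cells carrying HIG-tagged alpha-DG that lacks glycosylation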
Large screens that a line does not name were inactive. An excerpt weighted towards active compounds, which were near 5.4% of everything screened.

O=C(O)c1cccc(O)c1O	none (no result: PHOSPHO1 inh)
Cc1nn(C)c(Nc2ccc(Br)cc2)c1Br	ALR H2O2 inh 93
CC(=O)NNC(=O)C(O)(c1ccccc1)c1ccccc1	none
C#CCN(Cc1cccc(F)c1)C(=O)c1nnc2c3ccccc3n(S(=O)(=O)c3ccc(C)cc3)c2n1	none (no result: ALR H2O2 inh, PHOSPHO1 inh, A3A deaminase, A3G deaminase, aDG glyco act)
CCOC(=O)Cc1cnc(NC(=O)CSc2nc(C)c(CC)c(=O)[nH]2)s1	ALR H2O2 inh 99.1
CN1CCc2nc(SCC(=O)Nc3ccc(Cl)cc3)c(C#N)cc2C1	ALR H2O2 inh 99.5 (no result: PHOSPHO1 inh)
CCn1ncc2c(=O)c(C(=O)c3ccccc3)c[nH]c21	none (no result: ALR H2O2 inh, PHOSPHO1 inh, A3A deaminase, A3G deaminase, aDG glyco act)
O=C1C2CCCN2C(=O)N1CCCN1CCN(c2cccc(Br)c2)CC1 (configuration not stated)	ALR H2O2 inh 85.4
Cc1ccc(NC2CCCN(C(=O)CCCN3CCCCC3=O)C2)cc1C (configuration not stated)	ALR H2O2 inh 99
O=C(NCc1ccco1)c1cccc2c1C(=O)c1ccc(/C=C/c3ccccc3)cc1S2(=O)=O	rCAG RNA binder 39 (no result: PHOSPHO1 inh)
Cc1ccc(S(=O)(=O)NN2C(=O)/C(=C/c3cccnc3)SC2=S)cc1	ALR H2O2 inh 96
COc1ccc(-c2ccc3c(c2)c(Sc2ccccc2)c(-c2ccccc2)n3C)cn1	none (no result: ALR H2O2 inh, PHOSPHO1 inh, A3A deaminase, A3G deaminase)
Nc1ccc(N2CCN(CCCCN3C(=O)C4CCCN4C3=O)CC2)cc1 (configuration not stated)	ALR H2O2 inh 99.2
COc1ccc(CCN2C(=O)CC(NNC(=O)c3cccc(O)c3)C2=O)cc1 (configuration not stated)	ALR H2O2 inh 95
NNC(=O)COc1cccc2cccnc12	none
CN(C)c1cccc(NC(=O)CCc2ccccc2)c1	ALR H2O2 inh 98
COC(=O)c1cc2c(c3c4cc(F)ccc4n(S(=O)(=O)c4cccc(C)c4)c13)C(=O)N(C)C2	none (no result: ALR H2O2 inh, PHOSPHO1 inh, A3A deaminase, A3G deaminase, aDG glyco act)
Cc1cc(OC2CCCCC2)nc(-c2ccccc2O)n1	ALR H2O2 inh 99
C#CCn1c(=NC(=O)CSCC(=O)N2CCOCC2)sc2ccccc21	ALR H2O2 inh 96
Cc1ccc(S(=O)(=O)N2CCN(C(=O)/C=C/c3ccco3)CC2)cc1	none
O=C(COc1cccc2cccnc12)NNC(=O)Nc1ccccc1	PHOSPHO1 inh 61
O=C1N/C(=C/c2cccn2-c2ccc(F)cc2)C(=O)N1Cc1ccccc1	none
COc1ccc(CCN(C)C2CCCN(C(=O)CCSC)C2)cc1OC (configuration not stated)	none (no result: PHOSPHO1 inh)
COc1ccccc1/C=C1\NC(=S)N(CC2CCCO2)C1=O (configuration not stated)	PHOSPHO1 inh 97.4
C(/CCc1ccccc1)=N\Nc1nc2ccccc2[nH]1	ALR H2O2 inh 98
Cc1cccc(NC(=S)NNC(=O)c2ccccc2OC(F)F)c1	ALR H2O2 inh inconclusive, PHOSPHO1 inh 71.8
Cc1nc2[nH]c(=S)[nH]c(=O)c2nc1C	none (no result: ALR H2O2 inh, PHOSPHO1 inh, A3A deaminase, A3G deaminase)
Fc1ccc(-n2c(-c3ccc4c(c3)OCO4)n[nH]c2=S)cc1Cl	ALR H2O2 inh 96
O=C1CCC(C(=O)N2CCCC(Nc3ccc(F)cc3)C2)=NN1 (configuration not stated)	ALR H2O2 inh 82
CCCn1c(C)cc(C(=O)CSc2nc3ccccc3c(=O)n2Cc2ccco2)c1C	ALR H2O2 inh 99
COc1ccccc1Cc1c(-c2ccc(C)cc2)nc2ccc(Br)cn12	none (no result: ALR H2O2 inh, PHOSPHO1 inh, A3A deaminase, A3G deaminase)
O=C(c1cccc(S(=O)(=O)N2CCCCCC2)c1)N1CCN(c2ccccc2F)CC1	none
NC(=O)c1c(NC(=O)c2ccc(F)cc2Cl)sc2c1CCC2	ALR H2O2 inh 92.8 (no result: PHOSPHO1 inh)
COc1ccc(Cn2ccc3ccc(-c4ccc5ccn(C(=O)c6cccc(OC)c6)c5c4)cc32)cc1	none (no result: ALR H2O2 inh, PHOSPHO1 inh, A3A deaminase, A3G deaminase, aDG glyco act)
Cc1csc(=Nc2cccnc2)n1CC1CCCCC1	ALR H2O2 inh 99
S=c1[nH]nc(-c2ccccn2)n1/N=C/c1cccs1	none
Cc1cccc(C)c1NC(=O)CN(C)CC(=O)Nc1cc(Cl)ccc1C#N	none (no result: ALR H2O2 inh)
